PubChem BioAssay (NCI)
This is part of a sample that, as a whole, favours compounds with a hit. Of some 79,000 tested, about 15% had one in any assay. Activity calls are given as the source filed them. No stated cut-off is given here; in the data, active means growth inhibition above about 70%; inactive means the rest.

Legend:
[1] = NCI Yeast Anticancer Drug Screen. Data for the wt2 strain (AID 169);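 further: 0% = growth of vehicle-treated yeast cultures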; conditions: S. cerevisiae wt2 strain growth inhibition, stronger effect = higher value
Method in brief: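 Growth of compound-treated yeast is measured and expressed as inhibition relative to vehicle-only controls.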

[2] = NCI Yeast Anticancer Drug Screen. Data for the mlh1 strain (AID 171);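 further: 0% = growth of vehicle-treated control cultures of the same strain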; conditions: S. cerevisiae mlh1 strain growth inhibition, stronger effect = higher value
Method in brief: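 Test agents were incubated with yeast bearing a defined DNA damage repair or cell cycle control alteration; values are growth inhibition normalised to vehicle-treated cultures.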

[3] = NCI Yeast Anticancer Drug Screen. Data for the sgs1 strain (AID 173);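 further: 0% = growth of vehicle-only control cultures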; conditions: S. cerevisiae sgs1 mutant, stronger effect = higher value
Method in brief: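 Strain with an altered DNA repair or cell cycle pathway exposed to compound. Growth then measured. Value = inhibition versus vehicle control.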

[4] = NCI Yeast Anticancer Drug Screen. Data for the mlh1 rad18 strain (AID 175); conditions: S. cerevisiae mlh1 rad18 strain growth inhibition, stronger effect = higher value
Method in brief: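 A repair-deficient yeast strain is exposed to test compound, and growth is scored relative to vehicle-treated controls.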

[5] = NCI Yeast Anticancer Drug Screen. Data for the rad18 strain (AID 177); conditions: S. cerevisiae rad18 mutant growth inhibition, stronger effect = higher value
Method in brief: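 DNA-repair-defective yeast; compound treatment; growth inhibition scored against vehicle.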

[6] = NCI Yeast Anticancer Drug Screen. Data for the rad52 strain (AID 147);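 further: 0% = growth of vehicle-treated control cultures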; conditions: S. cerevisiae rad52 mutant growth inhibition, stronger effect = higher value
Method in brief: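 Growth of repair-deficient yeast cells was compared between compound-treated and vehicle-treated cultures to give percent inhibition.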

[7] = NCI Yeast Anticancer Drug Screen. Data for the wt1 strain (AID 149);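 further: 0% = growth of vehicle-treated wt1 cultures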; conditions: S. cerevisiae wt1 strain (SPY 50644) growth inhibition, stronger effect = higher value
Method in brief: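 Compounds are added to wt1 yeast cultures. Growth is then measured. Inhibition is expressed relative to vehicle-treated controls.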

[8] = NCI Yeast Anticancer Drug Screen. Data for the rad50EPP+ strain (AID 151);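 further: 0% = growth of vehicle-treated control cultures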; conditions: S. cerevisiae rad50 mutant strain, stronger effect = higher value
Method in brief: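 Measured: growth inhibition of rad50EPP+ yeast. Reference: vehicle-treated controls. Screen uses strains with defined genetic alterations in DNA damage repair or cell cycle control.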

[9] = NCI Yeast Anticancer Drug Screen. Data for the mgt1 strain (AID 153); conditions: S. cerevisiae mgt1 mutant growth inhibition, stronger effect = higher value
Method in brief: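 Compounds were applied to mgt1 mutant yeast, and growth was then compared against vehicle-treated control cultures to give percent inhibition.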

[10] = NCI Yeast Anticancer Drug Screen. Data for the rad50 strain (AID 155);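 further: 0% = growth of vehicle-only cultures of the same strain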; conditions: S. cerevisiae rad50 strain growth inhibition, stronger effect = higher value
Method in brief: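 Inhibition values express reduced yeast growth in compound-treated cultures relative to vehicle-treated controls.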

[11] = NCI Yeast Anticancer Drug Screen. Data for the mec2-1 strain (AID 157); conditions: S. cerevisiae mec2-1 strain, stronger effect = higher value
Method in brief: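 Compounds were applied to mec2-1 yeast cells. Their growth was then compared with that of vehicle-treated cultures to give growth inhibition.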

[12] = NCI Yeast Anticancer Drug Screen. Data for the rad14 strain (AID 159);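 further: 0% = growth of vehicle-treated control cultures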; conditions: S. cerevisiae rad14 strain growth inhibition, stronger effect = higher value
Method in brief: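 A mutant yeast strain defective in DNA damage repair is treated with compound; inhibition of its growth is scored against untreated, vehicle-exposed cultures.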

[13] = NCI Yeast Anticancer Drug Screen. Data for the sgs1 mgt1 strain (AID 161);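 further: 0% = growth of cultures given vehicle only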; conditions: S. cerevisiae sgs1 mgt1 strain, stronger effect = higher value
Method in brief: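 Yeast cells carrying a defined DNA-repair defect were exposed to test compounds. Growth inhibition was measured relative to vehicle-treated controls.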

[14] = NCI Yeast Anticancer Drug Screen. Data for the CLN2oe strain (AID 163);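 further: 0% = growth of vehicle-only control cultures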; conditions: S. cerevisiae CLN2oe strain, stronger effect = higher value
Method in brief: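 Cells of an engineered yeast line with disturbed cell-cycle regulation are treated with compound. Inhibition of growth is then calculated relative to the vehicle-treated reference.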

[15] = NCI Yeast Anticancer Drug Screen. Data for the cln2 rad14 strain (AID 165);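 further: 0% = growth equal to vehicle treated cultures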; conditions: S. cerevisiae cln2 rad14 strain, stronger effect = higher value
Method in brief: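 Strain: cln2 rad14 yeast, altered in cell cycle control and DNA damage repair. Read-out: growth inhibition vs vehicle.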

[16] = NCI Yeast Anticancer Drug Screen. Data for the bub3 strain (AID 167); conditions: S. cerevisiae bub3 mutant strain, stronger effect = higher value
Method in brief: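 Steps: expose the mutant yeast strain to compound; grow alongside vehicle-treated cultures; measure growth; express inhibition against the vehicle cultures.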

[17] = at 5.0 µM (retest, dose inferred, filed as 0.5)
[18] = at 50.0 µM (retest, dose inferred, filed as 5.0)

Measured: growth inhibition

O=C1Nc2ccc(Br)cc2C1=Nc1cccnc1
inactive: [1]; at 1.2 µM -21% | [1]; at 3.7 µM -24% | [1]; at 11.0 µM -20% | [1]; at 33.0 µM -30% | [1]; at 100.0 µM -27% | [2]; at 1.2 µM -25% | [2]; at 3.7 µM -15% | [2]; at 11.0 µM -42% | [2]; at 33.0 µM -39% | [2]; at 100.0 µM -31% | [3]; at 1.2 µM -32% | [3]; at 3.7 µM -41% | [3]; at 11.0 µM -21% | [3]; at 33.0 µM -29% | [3]; at 100.0 µM -18% | [4]; [17] 31% | [4]; [18] 46% | [4]; at 50.0 µM 35.4% | [5]; at 1.2 µM -28% | [5]; at 3.7 µM -39% | [5]; at 11.0 µM -32% | [5]; at 33.0 µM -36% | [5]; at 100.0 µM -26%

O=NC1c2cccc3cccc(c23)C1N=O (stereo unspecified)
active: [6]; at 11.0 µM 75% | [6]; at 33.0 µM 90% | [6]; at 100.0 µM 94% | [8]; at 11.0 µM 81% | [8]; at 33.0 µM 92% | [8]; at 100.0 µM 93% | [9]; at 33.0 µM 86% | [9]; at 100.0 µM 94% | [10]; at 11.0 µM 84% | [10]; at 33.0 µM 93% | [10]; [18] 96% | [10]; at 50.0 µM 97% | [10]; at 100.0 µM 94% | [11]; [18] 94% | [11]; at 50.0 µM 94.3% | [12]; at 33.0 µM 92% | [12]; at 100.0 µM 97% | [13]; [18] 97% | [13]; at 50.0 µM 97.3% | [15]; [18] 92% | [15]; at 50.0 µM 80.5% | [16]; [18] 95% | [16]; at 50.0 µM 89% | [1]; at 33.0 µM 77% | [1]; at 100.0 µM 94% | [2]; at 33.0 µM 88% | [2]; at 100.0 µM 94% | [3]; at 33.0 µM 89% | [3]; at 100.0 µM 95% | [4]; [18] 98% | [4]; at 50.0 µM 97.3% | [5]; at 3.7 µM 70% | [5]; at 11.0 µM 94% | [5]; at 33.0 µM 95% | [5]; at 100.0 µM 95%
inactive: [6]; at 1.2 µM 14% | [6]; at 3.7 µM 33% | [7]; at 1.2 µM 3% | [7]; at 3.7 µM 3% | [7]; at 11.0 µM 20% | [7]; at 33.0 µM 38% | [7]; at 100.0 µM 69% | [8]; at 1.2 µM 11% | [8]; at 3.7 µM 41% | [9]; at 1.2 µM 4% | [9]; at 3.7 µM 12% | [9]; at 11.0 µM 47% | [10]; at 1.2 µM 19% | [10]; at 3.7 µM 49% | [10]; [17] 17% | [11]; at 1.2 µM -2% | [11]; at 3.7 µM 0% | [11]; [17] 13% | [11]; at 11.0 µM -1% | [11]; at 33.0 µM 31% | [11]; at 100.0 µM 45% | [12]; at 1.2 µM 4% | [12]; at 3.7 µM 25% | [12]; at 11.0 µM 40% | [13]; [17] 30% | [14]; at 1.2 µM 4% | [14]; at 3.7 µM 8% | [14]; at 11.0 µM 24% | [14]; at 33.0 µM 43% | [14]; at 100.0 µM 54% | [15]; [17] 6% | [16]; at 1.2 µM -10% | [16]; at 3.7 µM -20% | [16]; [17] -3% | [16]; at 11.0 µM 16% | [16]; at 33.0 µM 27% | [16]; at 100.0 µM 44% | [1]; at 1.2 µM 2% | [1]; at 3.7 µM 9% | [1]; at 11.0 µM 36% | [2]; at 1.2 µM 2% | [2]; at 3.7 µM 13% | [2]; at 11.0 µM 40% | [3]; at 1.2 µM 7% | [3]; at 3.7 µM 23% | [3]; at 11.0 µM 58% | [4]; [17] 48% | [5]; at 1.2 µM 22%
